Assay results as given in PubChem BioAssay.
Values without a mark were called inactive. The source made the active and inactive calls.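 The calls were made as follows: active = NADPH fluorescence slope more negative than the mean of all samples by about 3 SD, 99.7% confidence; inactive = the rest.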

What follows are molecules tested against Voltage-gated potassium channel subunit beta-2 (Rattus norvegicus) (UniProt P62483) (assay: enhancers of rat Kvbeta2 NADPH turnover – biochemical, NADPH fluorescence, primary screen (AID 623;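 also: fluorescence intensity change per second fitted from 20 to 320 s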)). Conditions: Recombinant KvBeta, NADPH fluorescence decrease slope, 10 min; at 10 µM; active compounds read low.
Voltage-gated potassium channel subunit beta-2 (Rattus norvegicus), sequence (P62483 whole entry, looked up): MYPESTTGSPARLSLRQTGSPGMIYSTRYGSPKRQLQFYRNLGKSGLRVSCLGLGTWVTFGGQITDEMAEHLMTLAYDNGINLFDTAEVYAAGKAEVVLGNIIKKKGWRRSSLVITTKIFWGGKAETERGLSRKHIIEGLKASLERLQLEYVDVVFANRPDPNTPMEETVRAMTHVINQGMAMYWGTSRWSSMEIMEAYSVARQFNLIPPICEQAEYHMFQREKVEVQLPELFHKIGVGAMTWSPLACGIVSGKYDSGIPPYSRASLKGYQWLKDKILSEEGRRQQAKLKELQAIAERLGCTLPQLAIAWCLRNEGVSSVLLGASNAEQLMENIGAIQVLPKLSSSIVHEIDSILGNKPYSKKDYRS

**Q.** How did the NADPH fluorescence slope turn out when `CCOC(=O)c1c(-c2cccs2)csc1NC(=O)CCCC(=O)O` was run?
**A.** -5.3e-05

**Q.** `Fc1ccc(-c2cnc[nH]2)cc1` was tested. Which NADPH fluorescence slope did it give?
**A.** -9.6e-05

**Q.** Which NADPH fluorescence slope does the source give for `CCOC(=O)c1[nH]c2ccc(Br)cc2c1NC(=O)CNC` here?
**A.** -6.6e-05

**Q.** `COc1ccc(C2(CN(C(C)=O)C(C)=O)CCCC2)cc1OC` was tested. Which NADPH fluorescence slope did it give?
**A.** -6.2e-05

**Q.** Which NADPH fluorescence slope does the source give for `COc1ccccc1C1C(C#N)=C(N)Oc2cc(C)n(Cc3ccccn3)c(=O)c21` (centres undefined) here?
**A.** -3.2e-05

**Q.** Which NADPH fluorescence slope does the source give for `Cc1ccc(C(=O)/C=C/Nc2cccc(O)c2)cc1` here?
**A.** -0.000129

**Q.** For `O=C(C1CC1(c1ccccc1)c1ccccc1)N1CCOCC1` (centres undefined), which NADPH fluorescence slope is on record?
**A.** -6.1e-05

**Q.** For `COC(=O)CNC(=O)c1c(C)cc(=O)oc1C`, which NADPH fluorescence slope is on record?
**A.** -2.8e-05

**Q.** How did the NADPH fluorescence slope turn out when `COc1ccc(CCn2c(=N)c(C(=O)NCc3ccco3)cc3c(=O)n4ccccc4nc32)cc1` was run?
**A.** -1.6e-05

**Q.** How did the NADPH fluorescence slope turn out when `Nc1nc(NC(=O)c2cccs2)nn1-c1ccccc1` was run?
**A.** -6.6e-05

**Q.** Which NADPH fluorescence slope does the source give for `Cc1c(O)c(CN2CCCC(C)C2)cc2c3c(c(=O)oc12)CCC3` (centres undefined) here?
**A.** 8.2e-07

**Q.** For `COc1ccc(CCn2c(=N)c(C#N)cc3c(=O)n4ccccc4nc32)cc1`, which NADPH fluorescence slope is on record?
**A.** -1.4e-05

**Q.** Which NADPH fluorescence slope does the source give for `Cn1c(SCC(=O)N2CCOCC2)nnc1-c1cccc(NC(=O)c2ccccc2F)c1` here?
**A.** -5.9e-05

**Q.** With `O=C(NC1CCS(=O)(=O)C1)c1c(NC(=O)C2COc3ccccc3O2)sc2c1CCCC2` (centres undefined) as the molecule, how does the NADPH fluorescence slope read?
**A.** -4.5e-05

**Q.** `COC(=O)C(NC(C)=O)(Nc1nc2ccc(S(C)(=O)=O)cc2s1)C(F)(F)F` (centres undefined) was tested. Which NADPH fluorescence slope did it give?
**A.** -1e-05

**Q.** With `COc1ccc2c(c1)C1(C)CC(C)(C)N2C(=O)N1c1ccccc1` (centres undefined) as the molecule, how does the NADPH fluorescence slope read?
**A.** -4.8e-05

**Q.** With `CCCCCn1c2nc3ccccc3nc2c2c(=O)n(CC(C)C)cnc21` as the molecule, how does the NADPH fluorescence slope read?
**A.** -4.4e-05

**Q.** With `Nc1nnnn1/N=C/c1ccccn1` as the molecule, how does the NADPH fluorescence slope read?
**A.** -6e-05

**Q.** `Cc1nnc2n(-c3ccccc3)c(=O)c3c4c(sc3n12)CCCC4` was tested. Which NADPH fluorescence slope did it give?
**A.** -0.000128

**Q.** `CCc1nc2sc3c(c2c(=O)o1)CCCC3` was tested. Which NADPH fluorescence slope did it give?
**A.** -5.4e-05

**Q.** How did the NADPH fluorescence slope turn out when `CCOC(=O)CNC(=O)Nc1ccccc1C(=O)OC` was run?
**A.** -0.000189 (active)

**Q.** Which NADPH fluorescence slope does the source give for `COc1ccc(C(=O)NCCCCCC(=O)O)cc1OC` here?
**A.** -3.8e-05

**Q.** With `CCOC(=O)C1=C(CSc2nc(C)cc(C)c2C#N)OC(N)=C(C#N)C1c1cccs1` (centres undefined) as the molecule, how does the NADPH fluorescence slope read?
**A.** -2.9e-05

**Q.** Which NADPH fluorescence slope does the source give for `COc1cc(NC(=O)NC(C)(C(F)(F)F)C(F)(F)F)cc(OC)c1OC` here?
**A.** -6.8e-05

**Q.** For `COC(=O)C(NC(C)=O)(Nc1ccccn1)C(F)(F)F` (centres undefined), which NADPH fluorescence slope is on record?
**A.** -0.000125

**Q.** For `CC1(C)CNC(=O)c2sc(N3CCOCC3)nc2C1`, which NADPH fluorescence slope is on record?
**A.** -4.4e-05

**Q.** Which NADPH fluorescence slope does the source give for `CCOC(=O)c1ccc(CC2S/C(=C(\C#N)C(C)=O)NC2=O)cc1` (centres undefined) here?
**A.** -4.5e-05

**Q.** For `CC(=Nc1cccc(O)c1)c1sc2ccccc2c1O`, which NADPH fluorescence slope is on record?
**A.** -6.7e-05

**Q.** With `COc1cccc(N2C(=O)C(O)=C(C(C)=O)C2c2ccc(OC)c(OC)c2)c1` (centres undefined) as the molecule, how does the NADPH fluorescence slope read?
**A.** -6.1e-06

**Q.** With `O=S(=O)(c1ccc2ccccc2c1)N(CC(O)CN1CCOCC1)c1ccccc1` (centres undefined) as the molecule, how does the NADPH fluorescence slope read?
**A.** -3.3e-05

**Q.** Which NADPH fluorescence slope does the source give for `Cc1c(O)c(CN2CCCCC2)cc2c3c(c(=O)oc12)CCC3` here?
**A.** -1.2e-06

**Q.** `O=S(=O)(NCc1cccnc1)c1cccc2nsnc12` was tested. Which NADPH fluorescence slope did it give?
**A.** -5e-05

**Q.** How did the NADPH fluorescence slope turn out when `Cc1cc(O)c(C(C)C)cc1N=C1CSC(=O)N1` was run?
**A.** -5.3e-05

**Q.** How did the NADPH fluorescence slope turn out when `Cc1nc2sc(C#N)c(N)c2c2c1CCCC2` was run?
**A.** -1e-05

**Q.** With `N#C/C(C(=O)N1CCOCC1)=C1/SC(Cc2ccccc2)C(=O)N1c1ccccc1` (centres undefined) as the molecule, how does the NADPH fluorescence slope read?
**A.** -3.8e-05

**Q.** For `CN(CC(O)COc1ccc(OCC(O)CN(C)C2CCCCC2)cc1)C1CCCCC1` (centres undefined), which NADPH fluorescence slope is on record?
**A.** -3e-05

**Q.** `Cn1c(=O)[nH]c(=O)c2c1nc(N(CCO)Cc1ccccc1)n2Cc1ccccc1Cl` was tested. Which NADPH fluorescence slope did it give?
**A.** -6.1e-05

**Q.** Which NADPH fluorescence slope does the source give for `Cc1nn(-c2ccccc2)c2c1C(=O)NC(=O)C(C)(C)C2` here?
**A.** 4.3e-05

**Q.** `Cc1ccc(-n2ncc3c(N4CCN(c5ccccc5)CC4)ncnc32)c(C)c1` was tested. Which NADPH fluorescence slope did it give?
**A.** -5e-05
